# Test results from PubChem BioAssay (NCATS).
# Inconclusive results are not listed. Where a call stands in place of a potency, no number is given. Active and inactive are the calls of the source. Unless noted, calls come from the whole dose curve; as a rule, active = well fitted curve in the direction sought with a large enough effect; inconclusive = small, poorly fitted or top-dose-only effect, or another doubt; inactive = no such curve, though single readings can be large; an effect the other way counts as inactive or inconclusive.
# Key:
# [1] = qHTS assay for small molecule agonists of retinoid X receptor alpha signaling (AID 588544; calls by dose curve); details: HEK293T RXRa-UAS-bla, beta-lactamase reporter, 18 h; 530 nm emission
# [2] = target: Retinoic acid receptor RXR-alpha (Homo sapiens) (UniProt P19793); assay: as above
# [3] = target: Thyroid hormone receptor beta (Homo sapiens) (UniProt P10828); assay: qHTS assay for small molecule agonists of thyroid hormone receptor beta signaling (AID 588545; calls by dose curve)
# In short: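 Cells (2500/well) were seeded, incubated 4 hrs at 37 C, dosed with a compound series, incubated 18 hrs, loaded with CCF4 dye for 2 hrs at RT, then read for fluorescence. Data were scaled between DMSO (0%) and 10 nM T3 (100%).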
# [4] = qHTS assay for small molecule antagonists of retinoid X receptor alpha signaling (AID 588546; active = well fitted inhibition curve with a large enough effect in the signal ratio, with a control signal flat, not every such curve was filed as active; the % refers to the signal ratio;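 note: cells stimulated with 9-cis-retinoic acid as agonist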); details: HEK293T RXRa-UAS-bla, beta-lactamase ratio, antagonist mode; measured here: W530 green channel, cytotoxicity proxy
# In short: (§1)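 Beta-lactamase reporter inhibition, read as CCF4 fluorescence ratio (ex 405, em 460/530 nm) after 2 h at RT. HEK293T UAS-bla cells, 2500/well, were stimulated with 9-cis-RA at 500 or 100 nM final alongside test compound for 18 h at 37 C.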
# [5] = target: Retinoic acid receptor RXR-alpha (Homo sapiens) (UniProt P19793); assay: as above; details: HEK293T RXRa-UAS-bla, beta-lactamase ratio, antagonist mode
# In short: as §1
# [6] = target: Thyroid hormone receptor beta (Homo sapiens) (UniProt P10828); assay: qHTS assay for small molecule antagonists of thyroid hormone receptor beta signaling (AID 588547; active = well fitted inhibition curve with a large enough effect in the signal ratio, with a control signal flat, not every such curve was filed as active; the % refers to the signal ratio;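 note: cells stimulated with 0.4 nM T3 agonist during compound exposure; series mostly up to about 77 µM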); details: TR-UAS-bla HEK293, beta-lactamase ratio, antagonist mode, 18 h
# In short: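 TR-UAS-bla GripTite HEK293 cells in 2% charcoal/dextran FBS medium; compounds 0.59 nM to 92 uM with T3 at 0.4nM final, 18 h at 37 C. Beta-lactamase read by CCF4 fluorescence (460/530 nm); Hill fits gave IC50 and efficacy.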
# [7] = target: Voltage-gated inwardly rectifying potassium channel KCNH2 (Homo sapiens) (UniProt Q12809); assay: qHTS Assay for Small Molecule Inhibitors of the Human hERG Channel Activity (AID 588834);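 note: top concentration of the series differs between compounds; lower thallium flux fluorescence means stronger hERG block; nearly all actives have a fitted effect of over 50% in size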
# In short: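 hERG-BacMam U2OS, 2000 cells/well; 0.7X FluxOR loading 1 hr RT dark; cpd ~10 min 37 °C; stim buffer; FDSS fluorescence 2 min @ 1 s; AC50 Hill fit.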
# [8] = qHTS assay for small molecule activators of the p53 signaling pathway (AID 651743; active = well fitted activation curve with a large enough effect in the signal ratio, not every such curve was filed as active; the % refers to the signal ratio; note: series mostly up to about 92 µM); details: HCT-116 p53RE-bla, beta-lactamase FRET ratio, 16 h; activation: stronger effect = higher value
# In short: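 HCT-116 p53RE-bla, 4,000 cells/well; 5 h settle; cpd/DMSO 16 h, 37 C; LiveBLAzer B/G 2 h RT; fluorescence intensity.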
# [9] = qHTS assay for small molecule activators of the nuclear factor-kappa B (NF-kB) signaling pathway (AID 651749; active = well fitted activation curve with a large enough effect in the signal ratio; the % refers to the signal ratio; note: series mostly up to about 77 µM); details: NF-kB-bla ME-180 cells, beta-lactamase FRET ratio, 16 h; activation: stronger effect = higher value
# In short: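 Incubation lasted 16 hr at 37C in 5% CO2 after 23 nL compound addition to ME-180 NF-kB-bla cells. Activation appears as beta-lactamase-mediated FRET loss.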
# [10] = qHTS assay for small molecule disruptors of the mitochondrial membrane potential - 1 hr assay (AID 651754; calls by dose curve; note: nearly all actives have a fitted effect of over 35% in size)
# In short: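 HepG2 cells, attached overnight at 37C, were exposed to compound or DMSO vehicle for 1 hr at 37C, 5% CO2, then stained with Mito-MPS dye for 30 min. Red aggregate versus green monomer fluorescence reports membrane potential.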
# [11] = qHTS assay for small molecule disruptors of the mitochondrial membrane potential - 5 hr assay (AID 651755; calls by dose curve; note: nearly all actives have a fitted effect of over 40% in size)
# In short: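 HepG2 cells (2,000/well), attached overnight, exposed to compound 5 hr at 37C, then Mito-MPS dye 30 min. Fluorescence read for monomers (490/535 nm) and aggregates (540/590 nm).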
# [12] = target: Tumor necrosis factor (Homo sapiens) (UniProt P01375); assay: qHTS assay to identify small molecules that stimulate Tumor Necrosis Factor-alpha (TNF-alpha) secretion (AID 651757; active = well fitted curve in the direction sought with a large enough effect in the signal ratio; the % refers to the signal ratio)
# In short: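 THP-1 cells were exposed to compounds for 17 hrs at 37 C, after which secreted TNF-alpha was measured by homogeneous HTRF (TR-FRET) using cryptate- and XL665-labeled anti-TNF-alpha antibodies, read after 3 hr at room temperature.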
# [13] = qHTS assay for environmental chemicals that activate the Aryl hydrocarbon Receptor (AhR) signaling pathway (AID 651777); details: 1A2-DRE human hepatoma cells, luciferase, 24 h; activation: stronger effect = higher value; note: nearly all actives have a fitted effect of over 15% in size
# In short: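 Stable CYP1A2 promoter/DRE-luciferase human hepatoma line treated 24 hr; One-Glo luminescence, 30 min RT.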
# [14] = target: Peroxisome proliferator-activated receptor alpha (Homo sapiens) (UniProt Q07869); assay: qHTS assay for small molecule agonists of the peroxisome proliferator-activated receptor alpha (PPARalpha) signaling pathway (AID 651778); details: PathHunter PPARalpha complementation, chemiluminescence, 6 h; stronger effect = higher value
# In short: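 Enzyme-fragment complementation assay in which ligand-bound PPARalpha translocates and forms an active enzyme that generates chemiluminescence. Cells were plated overnight, exposed to compound for 6 hr at 37 C, and then given detection reagent for 60 min at room temperature.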
# [15] = target: Nuclear receptor ROR-gamma (Homo sapiens) (UniProt P51449); assay: qHTS assay for small molecule antagonists of the retinoid-related orphan receptor gamma (ROR-gamma) signaling pathway (AID 651802); note: series mostly up to about 92 µM; nearly all actives have a fitted effect of over 60% in size
# In short: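 CHO cells carrying TET-inducible ROR-gamma and an ROR response element–luciferase reporter were exposed to compound, then induced with doxycycline. After 16hr at 37C, luminescence was read; lower signal indicates antagonism.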
# [16] = qHTS assay for small molecule agonists of the antioxidant response element (ARE) signaling pathway measured by Nrf2-dependant transcriptional activity (AID 720636; active = well fitted curve in the direction sought with a large enough effect in the repeat runs; an effect the other way counts as inactive or inconclusive;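 note: HepG2 cells with an ARE-driven luciferase reporter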)
# In short: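 Reporter gene assay, HepG2 ARE-luc: 16 hr compound, 37 C, 5% CO2; read-out luciferase luminescence.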
# [17] = qHTS assay for small molecule antagonists of the retinoid-related orphan receptor gamma (ROR-gamma) signaling pathway - cell viability counter screen (AID 720652; active = well fitted curve in the direction sought with a large enough effect in the repeat runs; an effect the other way counts as inactive or inconclusive;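 note: series mostly up to about 92 µM; compound exposure lasted 16 hr before ATP read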)
# In short: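 Counter screen in CHO cells carrying TET-inducible ROR-gamma and an ROR response element-luciferase reporter; cells plated 5 hr, compound pinned, doxycycline added, then 16 hr at 37 C. Viability read as intracellular ATP by CellTiter-Glo luminescence.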
# [18] = qHTS assay for small molecule agonists of the antioxidant response element (ARE) signaling pathway measured by Nrf2-dependant transcriptional activity - cell viability counter screen (AID 720653; active = well fitted curve in the direction sought with a large enough effect in the repeat runs; an effect the other way counts as inactive or inconclusive); details: ARE-bla HepG2 viability, CellTiter-Glo ATP luminescence, 16 h; stronger effect = lower value
# In short: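 ARE-bla HepG2 cells treated with compounds for 16 h at 37C; this counter screen measures viability as intracellular ATP by CellTiter-Glo luminescence after 30 min at room temperature.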
# [19] = qHTS assay for cell viability of HEK293 cells (AID 743288); details: ATP luminescence (CellTiter-Glo), 18 h; max response: stronger effect = lower value; note: nearly all actives have a fitted effect of over 50% in size
# In short: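 HEK293 parental, 2,000 cells/well; ≥5 h pre-incubation 37 C; pintool compound addition; 18 h, 37 C; CellTiter-Glo 30 min RT; luminescence read.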
# [20] = qHTS assay for cell viability of the p53RE-bla HCT-116 cell line (AID 743292); note: nearly all actives have a fitted effect of over 55% in size
# In short: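 Readout: CellTiter-Glo luminescence after 30 min RT. Treatment: compounds in DMSO, 16 h, 37 C. Cells: CellSensor p53RE-bla HCT-116, 4,000/well, preincubated 5 h.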
# [21] = target: Nuclear receptor subfamily 1 group I member 2 (Rattus norvegicus) (UniProt Q9R1A7); assay: qHTS assay for small molecule activators of the rat pregnane X receptor (rPXR) signaling pathway (AID 651751; call rule not given here); details: rPXR reporter cells, luciferase (One-Glo), 24 h
# [22] = qHTS assay for small molecule activators of the human pregnane X receptor (PXR) signaling pathway (AID 720659; call rule not given here)
# Thyroid hormone receptor beta (Homo sapiens), sequence (P10828 whole entry, looked up): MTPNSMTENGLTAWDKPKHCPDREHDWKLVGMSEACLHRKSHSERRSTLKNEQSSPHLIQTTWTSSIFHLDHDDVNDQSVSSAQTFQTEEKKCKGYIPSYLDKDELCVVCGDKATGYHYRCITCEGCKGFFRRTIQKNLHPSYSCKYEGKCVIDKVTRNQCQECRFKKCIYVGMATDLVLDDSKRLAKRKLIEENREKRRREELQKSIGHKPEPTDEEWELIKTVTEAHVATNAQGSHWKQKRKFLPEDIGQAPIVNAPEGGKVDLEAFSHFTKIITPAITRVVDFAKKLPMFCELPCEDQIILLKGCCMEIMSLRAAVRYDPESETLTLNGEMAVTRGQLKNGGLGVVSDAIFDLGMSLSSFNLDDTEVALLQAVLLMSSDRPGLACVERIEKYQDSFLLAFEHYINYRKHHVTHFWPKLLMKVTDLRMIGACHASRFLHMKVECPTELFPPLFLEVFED
# Retinoic acid receptor RXR-alpha (Homo sapiens), sequence (P19793 whole entry, looked up): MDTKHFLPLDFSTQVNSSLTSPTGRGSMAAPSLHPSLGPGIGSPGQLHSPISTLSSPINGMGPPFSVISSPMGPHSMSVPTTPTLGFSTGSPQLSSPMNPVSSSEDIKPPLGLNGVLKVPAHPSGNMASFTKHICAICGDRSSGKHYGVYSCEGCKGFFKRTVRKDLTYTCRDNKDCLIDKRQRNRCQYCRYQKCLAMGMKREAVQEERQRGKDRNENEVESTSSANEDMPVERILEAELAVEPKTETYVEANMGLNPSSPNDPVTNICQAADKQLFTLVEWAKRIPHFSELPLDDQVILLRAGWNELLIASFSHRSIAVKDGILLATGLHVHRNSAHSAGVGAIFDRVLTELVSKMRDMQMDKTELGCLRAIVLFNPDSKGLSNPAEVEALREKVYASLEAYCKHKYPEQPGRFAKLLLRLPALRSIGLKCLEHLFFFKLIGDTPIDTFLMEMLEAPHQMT
# Tumor necrosis factor (Homo sapiens), sequence (P01375 whole entry, looked up): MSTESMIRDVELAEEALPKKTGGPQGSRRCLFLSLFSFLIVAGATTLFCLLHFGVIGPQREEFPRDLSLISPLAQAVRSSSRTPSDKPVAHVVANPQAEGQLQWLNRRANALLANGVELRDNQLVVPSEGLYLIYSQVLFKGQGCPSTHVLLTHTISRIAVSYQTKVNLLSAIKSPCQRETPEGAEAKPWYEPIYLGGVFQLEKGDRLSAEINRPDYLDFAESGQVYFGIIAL
# Voltage-gated inwardly rectifying potassium channel KCNH2 (Homo sapiens), sequence (Q12809 whole entry, looked up): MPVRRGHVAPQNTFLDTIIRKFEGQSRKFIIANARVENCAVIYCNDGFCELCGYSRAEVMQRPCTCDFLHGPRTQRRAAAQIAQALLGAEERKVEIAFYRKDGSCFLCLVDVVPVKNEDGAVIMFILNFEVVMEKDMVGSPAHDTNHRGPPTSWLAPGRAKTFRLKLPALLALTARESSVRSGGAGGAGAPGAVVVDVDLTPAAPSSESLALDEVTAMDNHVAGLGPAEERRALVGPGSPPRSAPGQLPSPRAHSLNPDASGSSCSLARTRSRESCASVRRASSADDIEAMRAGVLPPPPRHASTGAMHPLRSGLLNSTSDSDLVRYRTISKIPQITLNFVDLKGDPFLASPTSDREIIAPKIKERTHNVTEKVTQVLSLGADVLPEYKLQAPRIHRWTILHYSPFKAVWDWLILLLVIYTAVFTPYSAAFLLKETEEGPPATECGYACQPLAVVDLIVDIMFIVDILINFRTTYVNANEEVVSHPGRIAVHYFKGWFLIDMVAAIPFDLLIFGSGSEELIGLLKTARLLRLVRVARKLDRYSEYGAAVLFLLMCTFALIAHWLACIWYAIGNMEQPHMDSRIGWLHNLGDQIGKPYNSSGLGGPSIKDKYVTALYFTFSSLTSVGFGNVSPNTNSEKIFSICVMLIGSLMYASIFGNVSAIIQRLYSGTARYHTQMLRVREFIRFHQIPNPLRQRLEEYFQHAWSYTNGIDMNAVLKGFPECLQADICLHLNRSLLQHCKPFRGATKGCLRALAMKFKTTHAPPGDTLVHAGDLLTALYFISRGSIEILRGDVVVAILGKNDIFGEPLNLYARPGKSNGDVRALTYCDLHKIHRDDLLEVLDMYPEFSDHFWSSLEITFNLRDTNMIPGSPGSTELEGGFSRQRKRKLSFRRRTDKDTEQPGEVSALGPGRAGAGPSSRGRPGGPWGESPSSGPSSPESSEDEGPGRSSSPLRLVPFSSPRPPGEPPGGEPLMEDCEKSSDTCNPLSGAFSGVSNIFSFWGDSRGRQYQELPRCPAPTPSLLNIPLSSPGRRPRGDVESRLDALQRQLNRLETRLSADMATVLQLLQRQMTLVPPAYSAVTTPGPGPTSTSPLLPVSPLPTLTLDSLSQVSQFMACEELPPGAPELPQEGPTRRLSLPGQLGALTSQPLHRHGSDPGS
# Nuclear receptor ROR-gamma (Homo sapiens), sequence (P51449 whole entry, looked up): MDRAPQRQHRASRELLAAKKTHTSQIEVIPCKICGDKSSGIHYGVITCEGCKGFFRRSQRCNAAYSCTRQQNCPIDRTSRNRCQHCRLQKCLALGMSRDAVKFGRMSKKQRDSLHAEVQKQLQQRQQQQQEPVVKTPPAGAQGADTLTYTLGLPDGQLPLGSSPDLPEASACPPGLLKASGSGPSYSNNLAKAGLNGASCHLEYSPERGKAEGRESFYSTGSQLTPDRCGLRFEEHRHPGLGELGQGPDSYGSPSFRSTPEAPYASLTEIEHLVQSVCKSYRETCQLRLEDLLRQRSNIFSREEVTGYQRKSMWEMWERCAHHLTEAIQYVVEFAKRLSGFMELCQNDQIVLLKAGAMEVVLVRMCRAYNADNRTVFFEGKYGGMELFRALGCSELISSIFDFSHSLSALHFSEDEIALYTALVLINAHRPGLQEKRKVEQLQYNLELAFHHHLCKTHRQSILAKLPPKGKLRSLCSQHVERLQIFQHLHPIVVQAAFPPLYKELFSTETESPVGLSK
# Nuclear receptor subfamily 1 group I member 2 (Rattus norvegicus), sequence (Q9R1A7 whole entry, looked up): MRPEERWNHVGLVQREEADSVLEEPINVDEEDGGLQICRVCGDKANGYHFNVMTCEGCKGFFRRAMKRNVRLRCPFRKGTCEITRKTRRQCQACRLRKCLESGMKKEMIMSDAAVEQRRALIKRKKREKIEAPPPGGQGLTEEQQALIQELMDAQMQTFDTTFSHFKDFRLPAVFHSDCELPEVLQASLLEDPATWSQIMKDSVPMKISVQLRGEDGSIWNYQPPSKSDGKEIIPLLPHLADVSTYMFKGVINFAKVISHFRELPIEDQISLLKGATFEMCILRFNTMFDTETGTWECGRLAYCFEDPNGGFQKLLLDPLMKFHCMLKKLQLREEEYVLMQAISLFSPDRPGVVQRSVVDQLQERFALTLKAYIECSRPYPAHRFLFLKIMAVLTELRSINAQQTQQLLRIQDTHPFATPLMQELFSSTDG
# Peroxisome proliferator-activated receptor alpha (Homo sapiens), sequence (Q07869 whole entry, looked up, the tested form may be a part): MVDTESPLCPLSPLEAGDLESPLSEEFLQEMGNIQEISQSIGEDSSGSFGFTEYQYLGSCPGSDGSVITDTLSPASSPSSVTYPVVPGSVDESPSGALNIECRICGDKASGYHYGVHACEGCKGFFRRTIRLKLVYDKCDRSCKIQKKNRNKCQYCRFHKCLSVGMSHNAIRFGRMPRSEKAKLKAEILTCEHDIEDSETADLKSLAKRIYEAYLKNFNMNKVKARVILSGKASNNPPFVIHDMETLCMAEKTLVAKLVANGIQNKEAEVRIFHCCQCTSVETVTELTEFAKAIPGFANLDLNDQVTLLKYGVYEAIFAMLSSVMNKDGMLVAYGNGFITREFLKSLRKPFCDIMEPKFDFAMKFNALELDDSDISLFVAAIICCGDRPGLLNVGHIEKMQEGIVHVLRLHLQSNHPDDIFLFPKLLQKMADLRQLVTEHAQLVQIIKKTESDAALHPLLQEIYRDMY
smiles,measurement,setting,value
Nc1ccc(Br)cc1,max response,[1],1.14%
same,Potency,[2],inactive
same,outcome,[3],inactive
same,max response,[4],3.4%
same,max response,[5],15.2% (inactive)
same,activity change % (negative = inhibition),[6],-8.18% (inactive)
same,Potency,[7],inactive
same,activation,[8],-1.91% (inactive)
same,activation,[9],-0.0985% (inactive)
same,Potency,[10],inactive
same,Potency,[11],inactive
same,outcome,[12],inactive
same,activation,[13],0.717% (inactive)
same,max response,[14],-1.52% (inactive)
same,Potency,[15],inactive
same,outcome,[16],inactive
same,Potency,[17],inactive
same,max response,[18],-4.77% (inactive)
same,max response,[19],-7.62% (inactive)
same,Potency,[20],inactive
same,max response,[21],-3.71% (inactive)
same,outcome,[22],inactive
